Tb PYK inh – qHTS of Trypanosoma Brucei Inhibitors. hit rate 0.12% among 410,000. Potency, µM (highest dose often 76.8 µM), for inactives: at the highest dose activity, negative = inhibition, most hits filed as inhibitors. TbPYK enzyme, Kinase-Glo Plus ATP luminescence, 45 min. pyruvate kinase (Trypanosoma brucei), Q57TT1. AID 624173, 2012; also: potency is read from the fitted curve at half-maximal effect; % is scaled to controls: 0 for no effect and ±100 for the full control effect; nearly all actives have a fitted effect of over 50% in size
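Luminescence from Kinase-Glo Plus, added after a 45-minute room-temperature reaction, served as the end-point read-out. The enzyme and substrate were preincubated with compound before ADP (130 uM final) initiated turnover. Concentration-effect curves came from normalized qHTS data.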
FBPA Giardia inh – qHTS Assay for Inhibitors of Fructose-1,6-bisphosphate Aldolase from Giardia Lamblia. hit rate 0.71% among 290,000. Potency, µM (titrated, usually from 59.6 µM), inactives show at the top dose activity, negative = inhibition, most hits filed as inhibitors. purified Giardia FBPA; also: potency is read from the fitted curve at half-maximal effect; % is scaled to controls: 0 for no effect and ±100 for the full control effect; nearly all actives have a fitted effect of over 55% in size
Target sequence (A8B2U2 whole entry, looked up): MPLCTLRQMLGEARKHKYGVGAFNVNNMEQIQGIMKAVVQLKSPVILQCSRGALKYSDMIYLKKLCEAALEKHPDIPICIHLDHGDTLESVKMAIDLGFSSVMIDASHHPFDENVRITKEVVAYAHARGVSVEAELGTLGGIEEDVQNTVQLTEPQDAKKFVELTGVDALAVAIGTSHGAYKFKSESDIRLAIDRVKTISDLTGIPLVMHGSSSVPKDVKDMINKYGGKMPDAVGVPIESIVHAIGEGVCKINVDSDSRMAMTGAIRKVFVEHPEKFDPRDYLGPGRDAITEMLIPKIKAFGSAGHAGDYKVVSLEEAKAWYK
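40 nM FBPA preincubated 10 min at RT with compound (up to 57.5 uM final), then substrate plus GAPDH/TPI/NAD/arsenate coupling and diaphorase/resazurin added. Fluorescence read after 20 min at RT, 525/598 nm.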
RE007 growth inh – qHTS Assay for Inhibitors of the HIV-1 protein Vpr; S. pombe RE007 Vpr strain, BacTiter-Glo ATP luminescence, 24 h; Potency, µM (top dose mostly 92.2 µM), for inactives: top-dose activity change, negative = less growth, hits mostly inhibitors; hit rate 0.21% among 360,000; active = well fitted falling curve with a large enough effect; inconclusive = small, poorly fitted or top-dose-only effect; inactive = no such curve, though single readings can be large or run the other way; also: potency is read from the fitted curve at half-maximal effect; % is scaled to controls: 0 for no effect and ±100 for the full control effect; nearly all actives have a fitted effect of over 50% in size
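Fission yeast RE007 carrying one integrated HIV-1 vpr copy, seeded at OD 0.01 in PMG+AL medium with 23 nL pinned compound. Grown 24 h at 30 degrees; viability read by BacTiter-Glo luminescence after 5 min.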
LmPK inh – qHTS Assay for Inhibitors of Leishmania Mexicana Pyruvate Kinase (LmPK); Potency, µM (top dose mostly 57.5 µM), for inactives: top-dose activity change, negative = inhibition, hits mostly inhibitors; hit rate 0.37% among 290,000; AID 1721, 2009; purified LmPK, Kinase-Glo ATP luminescence, 1 h; also: potency is read from the fitted curve at half-maximal effect; % is scaled to controls: 0 for no effect and ±100 for the full control effect
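Pyruvate kinase activity monitored as ATP production (luciferase luminescence). Conditions: 0.1 nM enzyme, 0.5 mM PEP, 0.1 mM ADP, 1 h, RT; normalized against uninhibited and no-enzyme wells.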
Cycloheximide cs – Cycloheximide Counterscreen for Small Molecule Inhibitors of Shiga Toxin; cell reporter, cycloheximide protein synthesis inhibition counterscreen; max response, %; hit rate 12% among 300,000; AID 2314, 2010; in the data active = max response mostly above about 13%, no sharp cut-off; inactive = mostly below about 14%; also: read at 38.3 µM for the half of the compounds with a filed dose; 0% is about no effect
Shiga toxin inh – A qHTS for Small Molecule Inhibitors of Shiga Toxin; Vero cells, Shiga toxin protein synthesis inhibition reporter; inhibition, % at 38.7 µM; hit rate 9.2% among 290,000; in the data active = inhibition mostly above about 28%, no sharp cut-off; inactive = mostly below about 43%; also: 0% is about no effect
Starred values were filed as active, the others as inactive; ? = inconclusive; / = not tested or not shown; + = active, no number; [ ] = remark or other dose. This is one part of a sample in which hits are shown more often than they occur. Unless noted, calls follow the shape of the dose curve; as a rule, active = well fitted curve in the direction sought with a large enough effect; inconclusive = small, poorly fitted or top-dose-only effect, or another doubt; inactive = no such curve, though single readings can be large; an effect the other way counts as inactive or inconclusive.

SMILES | Tb PYK inh | FBPA Giardia inh | RE007 growth inh | LmPK inh | Cycloheximide cs | Shiga toxin inh
CC[C@@H]1OC(=O)[C@@H](C)[C@H](O[C@H]2C[C@@](C)(OC)[C@@H](O)[C@H](C)O2)C(C)[C@H](O[C@H]2O[C@@H](C)C[C@@H](N(C)C)[C@@H]2O)[C@@](C)(O)C[C@H](C)C(=O)[C@@H](C)[C@H](O)[C@@]1(C)O (stereo partly specified) | / | 9% | / | / | / | /
C=C(C)[C@@H]1CC=C(CN2CCC(CCOC)(C(=O)OCC)CC2)CC1 | 0% | 2% | -1% | 2% | -1 | -4
O=C(CC1Oc2ccccc2NC1=O)NCc1ccccc1 (stereo unspecified) | 1% | 2% | 2% | -3% | -3 | 14
COc1ccc(-c2cc(C(=O)Nc3ccc(C)c(C)c3)no2)cc1 | 3% | -1% | -6% | -5% | -6 | 0
CC(=NNC(=O)c1cc(C)oc1C)c1ccc(Br)s1 | 0% | / | -11% | / | / | /
CC(=O)Oc1ccc(NC(=O)CSc2ccccc2)cc1 | -4% | -4% | -1% | 3% | 45* | 51
CCc1nc(C)ccc1OCC(=O)O | 1% | -5% | -11% | -3% | 0 | 14
Nn1cnnc1N/N=C/c1ccccc1C(F)(F)F | -1% | ? | 1% | -1% | 5 | 4
O=C(N/N=C/c1ccc(O)cc1)c1cccc(C(F)(F)F)c1 | -13% | 3% | -3% | -5% | 7 | 9
CCCOc1ncnc2c1[nH]c1ccc(OC)cc12 | -8% | 2% | -9% | -13% | 49* | 68*
Fc1ccc(N=c2ssnc2Cl)c(F)c1 | 14µM* | ? | -14% | -26% | 19* | 43
CSc1ccccc1NC(=O)c1noc2c1CCC2 | -12% | ? | ? | -9% | 38* | 100*
Cc1c(Br)c(C(=O)NNC(=O)c2ccc(C(C)(C)C)cc2)nn1C | -2% | 6% | -6% | 4% | 27* | 33
CSc1nc2c(cnn2-c2ccccc2)c(=O)n1N | -4% | 0% | 7% | -6% | 28* | 91*
COc1ccc(OC)c(CNS(=O)(=O)c2c(C(=O)N3CCC(C)CC3)c(C)n(C)c2C)c1 | 2% | / | / | / | / | /
C/C(=N\NC(=O)c1cccc(F)c1)c1ccc(NC(=O)Cc2ccccc2)cc1 | -5% | / | 13% | -1% | 42* | 48*
O=C(NCCCNC(=O)c1ccc(Cl)cc1Cl)c1ccccn1 | 0% | 6% | 7% | 2% | -3 | -6
Cc1cccc(-n2ncc3c(NCc4ccco4)ncnc32)c1 | -3% | -8% | -12% | 2% | 35* | 64*
CC(C)Oc1cccc(C(=O)NC2=NCCS2)c1 | 2% | -4% | -7% | 0% | 55* | 108*
COC(=O)c1c(NC(=O)C2CCCCC2C(=O)O)sc2c1CCCCC2 (stereo unspecified) | -5% | 27% | 15% | 1% | 40* | 84*
Cc1ccc2c(c1)/C(=N/OS(=O)(=O)c1ccccc1)CCS2 | -14% | / | -3% | / | / | /
COc1ccc(C(=O)Nc2ccc(NC(=O)Cc3ccccc3)cn2)cc1 | -1% | -21% | 36% | 8% | 20* | 31
O=C(CCn1c(=O)oc2ccccc21)N1CCc2ccccc21 | -12% | 11% | -5% | 1% | 18 | -6
Cc1ccc(C2=CSC3=NNC4(CCCCC4)NN23)cc1 | -2% | -5% | -3% | -2% | 53* | 88*
CCc1ccc2c(Cl)c(C(=O)N/N=C/c3c[nH]c4ccccc34)sc2c1 | -2% | 0% | 4% | 2% | 22* | 30
SMILES | Tb PYK inh | FBPA Giardia inh | RE007 growth inh | LmPK inh | Cycloheximide cs | Shiga toxin inh
CCOc1ccc(OCCCCn2ccnc2)cc1 | 7% | -21% | -8% | -8% | 26* | 8
COc1ccc(Cn2ncc3c4sc(C)cc4n(C)c3c2=O)cc1 | / | / | / | / | -2 | 20
Cc1ccc(NC(=O)c2cn3c4c(ccc(Cl)c4c2=O)OC(C)C3)c(C)c1 (stereo unspecified) | 1% | / | / | / | / | /
COc1cc(OC)nc(Nc2nc(C(N)Cc3ccc(Cl)cc3)cs2)n1 (stereo unspecified) | 3% | / | 6% | / | / | /
NC(=Nc1ccc(Br)cc1)c1ccccc1 | 5% | 6% | -22% | 1% | 20* | 76*
Cc1[nH]n(-c2ccccc2)c(=O)c1/C=N/NC(=O)c1cccc(F)c1 | -4% | ? | 15% | 2% | 43* | 66*
O=S1(=O)CC(N2CCCCC2)CN1C1CCCCC1 (stereo unspecified) | 4% | / | -12% | / | / | /
CC(C)(C)C(=O)Nc1nnc(CSCc2ccccc2F)s1 | 3% | 5% | -16% | 2% | 90* | 105*
CC(C)(C)c1ccc(C(O)c2ncc(-c3ccc(F)cc3)[nH]2)cc1 (stereo unspecified) | 3% | / | -19% | / | / | /
CCCCCNC(=O)CCc1ccccc1 | 4% | 2% | -16% | 1% | 13* | 14
Oc1[nH]c2ccccc2c1N=Nc1ccc(F)cc1 | -6% | 0% | -13% | -12% | 21* | 66*
CC(C)CCN(C(=O)COc1ccc(C#N)cc1)c1c(N)n(Cc2ccccc2)c(=O)[nH]c1=O | / | 4% | / | 2% | -2 | 5
O=C1CC(N2CCSCC2)C(=O)N1c1ccc(F)cc1 (stereo unspecified) | -1% | 2% | 25µM* | -4% | -2 | -2
Brc1ccc(-c2csc(N/N=C/c3ccco3)n2)cc1 | -4% | -4% | 13% | 1% | 40* | 71*
O=C(OC1CO[C@H]2O[C@@H]1[C@H](OC(=O)c1ccccc1)[C@H]2OC(=O)c1ccccc1)c1ccccc1 (stereo partly specified) | -3% | / | -21% | / | / | /
Cc1ccc(-c2nc(C(=O)O)cs2)cc1 | -1% | 7% | 4% | 2% | 21 | -4
COc1ccc(-c2cc(C(=O)NN)[nH]n2)cc1OC | -1% | 8% | 4% | 2% | 8 | 12
Cc1ccc(SCCN2CCN(Cc3ccccc3)CC2)cc1 | -5% | ? | -10% | -2% | 3 | 13
Cc1oc(C(C)(C)C)cc1C(=O)Nc1cccc(C(=O)O)c1 | -12% | 11% | 5% | 0% | 37* | 80*
COc1ccccc1OCCn1c(SCC(=O)O)nc2ccccc21 | ? | -16% | -1% | 3% | -3 | -5
COc1cccc(NC(=O)c2ccccc2-c2nc(-c3ccc(F)cc3)no2)c1 | 3% | -4% | 11% | 0% | 8 | 22
Cc1cc(C(=O)N2CCc3ccccc32)c2cc(F)ccc2n1 | -4% | 9% | 36% | -4% | 35* | 72*
Nc1c(-c2nc(-c3ccccc3Cl)no2)nnn1-c1ccccc1F | -4% | / | / | / | / | /
CC(C)(C)Cc1nnc(NC(=O)CCc2ccccc2)s1 | -1% | 7% | 1% | -2% | 13* | 8
Cc1noc(C)c1N=Nc1ccccc1C(=O)O | -7% | 3% | 1% | 3% | -4 | -11
